High-throughput results deposited in PubChem by National Center for Advancing Translational Sciences (NCATS).
Compounds with a hit are over-represented: about 12% of the library has one in this group of screens.
Sfp inh: qHTS Assay for Inhibitors of Bacillus subtilis Sfp phosphopantetheinyl transferase (PPTase); 4'-phosphopantetheinyl transferase ffp (Bacillus subtilis), Q9F4F7; Biochemical Sfp PPTase activity, qHTS; Potency, µM, most hits filed as inhibitors; 310,000 tested, 3.5% active;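 note: the enzyme is Sfp with the accession as filed and its product quenches rhodamine fluorescence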
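After 15 min at room temperature with compound, 15 nM Sfp received 5 uM rhodamine-CoA plus 12.5 uM BHQ-2-ybbR (50 mM Hepes pH 7.6, 10 mM MgCl2). Rate came from the fluorescence difference over 30 min, ex 525/em 598 nm.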
Gal4-VP16 FLuc: VP16 counterscreen qHTS for inhibitors of ROR gamma transcriptional activity. Drosophila S2 Gal4-VP16 UAS-luciferase, luminescence, 20 h. Potency, µM (doses to about 53.6 µM), hits mostly inhibitors. 310,000 tested, 3.5% active. AID 2546, 2010;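 note: Gal4-VP16 expression switched on by copper sulfate through the metallothionein promoter; nearly all actives have a fitted effect of over 50% in size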
PLK1 PBD inh: qHTS for Inhibitors of PLK1-PDB (polo-like kinase 1 - polo-box domain): Primary Screen. Serine/threonine-protein kinase PLK1 (Homo sapiens), P53350. Plk1 PBD binding of FITC phosphopeptide, fluorescence polarization. Potency, µM, actives largely listed as inhibitors. 360,000 tested, 2.8% active; note: series mostly up to about 57 µM; nearly all actives have a fitted effect of over 65% in size
RORg inh: qHTS for inhibitors of ROR gamma transcriptional activity; Nuclear receptor ROR-gamma (Mus musculus), P51450; Drosophila S2 Gal4-RORgamma UAS-luciferase reporter, 20 h; Potency, µM (highest dose often 53.6 µM), actives largely listed as inhibitors; 310,000 tested, 5.4% active; AID 2551, 2010; note: nearly all actives have a fitted effect of over 60% in size
Target sequence (P51450 whole entry, looked up, the tested form may be a part): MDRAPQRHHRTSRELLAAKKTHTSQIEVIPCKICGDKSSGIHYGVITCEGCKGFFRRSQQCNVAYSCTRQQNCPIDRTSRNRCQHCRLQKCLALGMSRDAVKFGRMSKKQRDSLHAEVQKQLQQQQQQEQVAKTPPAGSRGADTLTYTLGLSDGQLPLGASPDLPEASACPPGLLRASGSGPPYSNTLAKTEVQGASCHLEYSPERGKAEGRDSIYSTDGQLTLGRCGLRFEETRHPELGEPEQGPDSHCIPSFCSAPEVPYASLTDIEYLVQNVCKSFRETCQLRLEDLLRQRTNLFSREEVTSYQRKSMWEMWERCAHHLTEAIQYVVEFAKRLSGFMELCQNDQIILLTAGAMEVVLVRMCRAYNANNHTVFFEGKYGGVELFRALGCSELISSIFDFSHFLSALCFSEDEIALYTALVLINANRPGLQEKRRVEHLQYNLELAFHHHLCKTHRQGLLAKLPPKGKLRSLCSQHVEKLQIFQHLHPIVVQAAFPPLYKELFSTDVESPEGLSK
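Drosophila Schneider cells stably carrying a metallothionein-driven Gal4 DBD–ROR gamma fusion and a UAS-Photinus luciferase reporter were exposed to compound for 1 hr, then induced with copper sulfate (700 uM final) for 20 hr at ambient temperature before luminescence reading.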
ALDH1A1 block: qHTS Assay for Inhibitors of Aldehyde Dehydrogenase 1 (ALDH1A1) | Purified ALDH1A1, NADH fluorescence, propionaldehyde substrate | Potency, µM (doses to about 75.3 µM), hits mostly inhibitors | Aldehyde dehydrogenase 1A1 (Homo sapiens), P00352 | 220,000 tested, 7.3% active; active = well fitted inhibition curve with a large enough effect, not every such curve was filed as active; inconclusive = small, poorly fitted or top-dose-only effect, or another doubt; inactive = no such curve, though single readings can be large or run the other way
TbPYK inh: qHTS of Trypanosoma Brucei Inhibitors: Confirmatory Assay for Cherry-picked Compounds; shares compounds with PLK1 PBD inh; recombinant TbPYK, Kinase-Glo ATP luminescence; Potency, µM (highest dose often 76.9 µM), actives largely listed as inhibitors; 890 tested, 67% active; AID 720569, 2013; note: nearly all actives have a fitted effect of over 70% in size
TbPYK ADP-Glo: qHTS of Trypanosoma Brucei Inhibitors: Orthogonal Assay for Cherry-picked Compounds. shares compounds with PLK1 PBD inh. recombinant TbPYK, ADP-Glo luminescence, 60 min. Potency, µM (series often up to 76.9 µM), actives largely listed as inhibitors. 890 tested, 62% active. AID 720584, 2013; note: nearly all actives have a fitted effect of over 75% in size
Large screens that a line does not name were inactive (follow-up assays come after a bar, where shown). Unless noted, calls come from the whole dose curve; as a rule, active = well fitted curve in the direction sought with a large enough effect; inconclusive = small, poorly fitted or top-dose-only effect, or another doubt; inactive = no such curve, though single readings can be large; an effect the other way counts as inactive or inconclusive.

COc1ccc(OC)c(C2NC(=O)c3sc(=S)n(-c4ccccc4)c3N2)c1 (stereo not given)	Sfp inh inconclusive, PLK1 PBD inh inconclusive, ALDH1A1 block inconclusive | TbPYK inh 2µM | TbPYK ADP-Glo 2.51µM
Cc1nc(SCC(=O)N(CC(C)C)C2CCS(=O)(=O)C2)c(C#N)c(C)c1C (stereo not given)	none (no result: Sfp inh, Gal4-VP16 FLuc, RORg inh, ALDH1A1 block)
Fc1cccc(Cc2c(-c3ccco3)nc3ccc(Cl)cn23)c1	PLK1 PBD inh 23.8µM (no result: Sfp inh, Gal4-VP16 FLuc, RORg inh, ALDH1A1 block) | TbPYK inh inactive | TbPYK ADP-Glo inconclusive
COc1ccc(-c2sc3ccccc3c2-c2ccc(OC)cc2F)cc1	none (no result: Sfp inh, Gal4-VP16 FLuc, RORg inh, ALDH1A1 block)
Cc1nc(NS(=O)(=O)c2ccccc2)sc1C(=O)NNS(=O)(=O)c1ccccc1	none (no result: ALDH1A1 block)
CCN(CC)Cc1cc(Nc2c3ccccc3nc3c4ccccc4n(C)c23)cc(CN(CC)CC)c1O	none (no result: Sfp inh, Gal4-VP16 FLuc, RORg inh, ALDH1A1 block)
C[C@H]1Cc2c(COc3ccccc3)nc3c(c2CO1)CN(S(=O)(=O)c1ccc(Cl)c2nonc12)CC3	ALDH1A1 block inconclusive (no result: Gal4-VP16 FLuc, PLK1 PBD inh, RORg inh)
Oc1ccc(N2CCN(c3nc(-c4cccs4)nc4ccccc34)CC2)cc1	Sfp inh inconclusive (no result: ALDH1A1 block) | TbPYK inh inconclusive | TbPYK ADP-Glo 35µM
c1cnc(N2CCN(Cc3ccc4c(c3)OCO4)CC2)nc1	none
Cn1c(=O)[nH]c(=O)c2c1nc(SCC(=O)O)n2CCc1ccccc1	Sfp inh 45µM, ALDH1A1 block 6.3µM | TbPYK inh inconclusive | TbPYK ADP-Glo inconclusive
O=C(Nc1ccnn1C1CCN(C(=O)c2cccc(C(F)(F)F)c2)CC1)C1CC1	none (no result: ALDH1A1 block)
CC(C)N1CCCC(C)(C(=O)Nc2cccc(Oc3ccccc3)c2)C1 (stereo not given)	none (no result: Sfp inh, Gal4-VP16 FLuc, RORg inh, ALDH1A1 block)
O=C(CSc1ccc(-c2nc3ccccc3[nH]2)cn1)N1CCN(C(=O)c2ccco2)CC1	PLK1 PBD inh 29.9µM, ALDH1A1 block inconclusive | TbPYK inh inconclusive | TbPYK ADP-Glo inconclusive
Clc1ccc2nc(-c3ccco3)c(Cc3ccccc3)n2c1	PLK1 PBD inh inconclusive (no result: Sfp inh, Gal4-VP16 FLuc, RORg inh, ALDH1A1 block) | TbPYK inh inconclusive | TbPYK ADP-Glo 35.5µM
O=C1N(Cc2ccccc2)CC2(Br)COCOC12O (stereo not given)	PLK1 PBD inh 2.7µM (no result: Sfp inh, Gal4-VP16 FLuc, RORg inh, ALDH1A1 block) | TbPYK inh 1.1µM | TbPYK ADP-Glo 3.5µM
O=C1NC(CCO)C(=O)NC1CCO (stereo not given)	none (no result: Sfp inh, Gal4-VP16 FLuc, RORg inh, ALDH1A1 block)
COc1ccc(/C=C/C2=C[C@]3(C)C[C@]2(C)[C@H](c2ccc(OC)cc2)CC3=O)cc1	none (no result: PLK1 PBD inh)
c1ccc(C[n+]2csc3ccccc32)cc1	Sfp inh 18µM, Gal4-VP16 FLuc inconclusive, PLK1 PBD inh 3.8µM, RORg inh inconclusive, ALDH1A1 block 2.2µM | TbPYK inh inconclusive | TbPYK ADP-Glo 14µM
CCC(CO)Nc1ccn2nc(-c3cccs3)cc2n1 (stereo not given)	none (no result: Sfp inh, Gal4-VP16 FLuc, RORg inh, ALDH1A1 block)
CC1(C)OC(=O)C(=Cc2ccc(-c3ccc(Cl)c(C(=O)O)c3)o2)C(=O)O1	Sfp inh 79µM, PLK1 PBD inh 1.7µM, ALDH1A1 block inconclusive | TbPYK inh 7.1µM | TbPYK ADP-Glo 18µM
C=CCN1CCN(C(c2ccccc2)c2nnnn2CCC(C)C)CC1 (stereo not given)	PLK1 PBD inh 2.7µM | TbPYK inh inactive | TbPYK ADP-Glo inactive
O=C(Nc1nc2ccc(S(=O)(=O)N3CCCC3)cc2s1)c1ccccn1	Gal4-VP16 FLuc inconclusive, RORg inh 2.8µM, ALDH1A1 block inconclusive | TbPYK inh inconclusive | TbPYK ADP-Glo inconclusive
CNc1cc(-c2ccc(CC#N)cc2)ncn1	none (no result: Sfp inh, Gal4-VP16 FLuc, RORg inh, ALDH1A1 block)
CC(C)(C)CN1C(=O)C(=O)NC[C@@H]1CC1CCCCC1	none (no result: Sfp inh, Gal4-VP16 FLuc, RORg inh, ALDH1A1 block)
